{"source": "the supplement of paper PMC7726561", "sequences": {"B1": {"name": "unnamed (peptide)", "chain": "SLLDGVVEKL"}, "B2": {"name": "unnamed (peptide)", "chain": "TLFPVRLLV"}, "B3": {"name": "unnamed (peptide)", "chain": "GLIDGRLTI"}, "B4": {"name": "unnamed (peptide)", "chain": "FLLEQEKTQAL"}, "B5": {"name": "unnamed (peptide)", "chain": "LMGPVVHEV"}, "B6": {"name": "unnamed (peptide)", "chain": "QLQGYLRSV"}, "B7": {"name": "unnamed (peptide)", "chain": "GMDRYLIYV"}, "B8": {"name": "unnamed (peptide)", "chain": "YIYDKDMEII"}, "B9": {"name": "unnamed (peptide)", "chain": "QLLETLNQL"}, "B10": {"name": "unnamed (peptide)", "chain": "QLTNVILHL"}, "B11": {"name": "unnamed (peptide)", "chain": "SILSEVQQA"}, "B12": {"name": "unnamed (peptide)", "chain": "RLYQGINQL"}, "B13": {"name": "unnamed (peptide)", "chain": "FLPDPSALQNL"}, "B14": {"name": "unnamed (peptide)", "chain": "TLIDLPGITRV"}, "B15": {"name": "unnamed (peptide)", "chain": "LLAILPEAARA"}, "B16": {"name": "unnamed (peptide)", "chain": "ALLSGLREA"}, "B17": {"name": "unnamed (peptide)", "chain": "KLDQVIIHV"}, "B18": {"name": "unnamed (peptide)", "chain": "KVLEVTEEFGV"}, "B19": {"name": "unnamed (peptide)", "chain": "ILLEHGADPNL"}, "B20": {"name": "unnamed (peptide)", "chain": "VLDEEIAKA"}, "B21": {"name": "unnamed (peptide)", "chain": "SLLENIAKA"}, "B22": {"name": "unnamed (peptide)", "chain": "SLQEEIAKL"}, "B23": {"name": "unnamed (peptide)", "chain": "SLMDPNKFLLL"}, "B24": {"name": "unnamed (peptide)", "chain": "VLQGKLAEV"}, "B25": {"name": "unnamed (peptide)", "chain": "HLAIKLEQV"}, "B26": {"name": "unnamed (peptide)", "chain": "KIIEYSVYL"}, "B27": {"name": "unnamed (peptide)", "chain": "ALAPAPPQV"}, "B28": {"name": "unnamed (peptide)", "chain": "GLSTEGIYRV"}, "B29": {"name": "unnamed (peptide)", "chain": "ILDAGGHNVTI"}, "B30": {"name": "unnamed (peptide)", "chain": "KVIDYVPGI"}, "B31": {"name": "unnamed (peptide)", "chain": "NLFNRYPAL"}, "B32": {"name": "unnamed (peptide)", "chain": "FLMDFIHQV"}, "B33": {"name": "unnamed (peptide)", "chain": "FLMKNSDLYGA"}, "B34": {"name": "unnamed (peptide)", "chain": "ALLDRIVSV"}, "B35": {"name": "unnamed (peptide)", "chain": "NIIPYITNV"}, "B36": {"name": "unnamed (peptide)", "chain": "SLLPEGPPAI"}, "B37": {"name": "unnamed (peptide)", "chain": "LLAEDDELHL"}, "B38": {"name": "unnamed (peptide)", "chain": "FLDHIIASV"}, "B39": {"name": "unnamed (peptide)", "chain": "ALAPGVRAV"}, "B40": {"name": "unnamed (peptide)", "chain": "YLPEDFIRVG"}, "B41": {"name": "unnamed (peptide)", "chain": "LLQEVEHQL"}, "B42": {"name": "unnamed (peptide)", "chain": "ALFPGDVDRL"}, "B43": {"name": "unnamed (peptide)", "chain": "WLIEDGKVVTV"}, "B44": {"name": "unnamed (peptide)", "chain": "AMNISVPQV"}, "B45": {"name": "unnamed (peptide)", "chain": "FLAELPGSLSL"}, "B46": {"name": "unnamed (peptide)", "chain": "ILEEKGLSQV"}, "B47": {"name": "unnamed (peptide)", "chain": "LLSDVRFVL"}, "B48": {"name": "unnamed (peptide)", "chain": "LLRDGIELV"}, "B49": {"name": "unnamed (peptide)", "chain": "AMSNLVPPVEL"}, "B50": {"name": "unnamed (peptide)", "chain": "RLGEAEGLMKV"}, "B51": {"name": "unnamed (peptide)", "chain": "FILDFYEKV"}, "B52": {"name": "unnamed (peptide)", "chain": "KIFEMGPVFTL"}, "B53": {"name": "unnamed (peptide)", "chain": "ALLDGRLQV"}, "B54": {"name": "unnamed (peptide)", "chain": "FILPHISTA"}, "B55": {"name": "unnamed (peptide)", "chain": "LADETLLKV"}, "B56": {"name": "unnamed (peptide)", "chain": "GLDPNKPPEL"}}, "note": "Whole data set: some 1,100 sequences, median “thermal melting temperature (Tm) of peptide-HLA complex” near 58, cut for the lowest 2% near 42. This is one part of a sample in which the lowest values are shown more often than they occur.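 Further: lysates heated 10 min at 37–73 °C, complexes pulled down with pan-HLA I antibody, peptide signal by DIA-MS relative to 37 °C, Tm where half the complex is unfolded.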"}
{"biological_target": "HLA-A*02:01", "assay": "thermal melting temperature (Tm) of peptide-HLA complex; higher = more thermostable pHLA complex", "conditions": "C1R-A*02:01", "units": {"thermal melting temperature": "°C"}}
{"sequence": "B1", "thermal melting temperature": 55.5}
{"sequence": "B2", "thermal melting temperature": 55.8}
{"sequence": "B3", "thermal melting temperature": 54}
{"sequence": "B4", "thermal melting temperature": 59}
{"sequence": "B5", "thermal melting temperature": 46.4}
{"sequence": "B6", "thermal melting temperature": 57.7}
{"sequence": "B7", "thermal melting temperature": 60.9}
{"sequence": "B8", "thermal melting temperature": 57.2}
{"sequence": "B9", "thermal melting temperature": 41.4}
{"sequence": "B10", "thermal melting temperature": 58.7}
{"sequence": "B11", "thermal melting temperature": 53.3}
{"sequence": "B12", "thermal melting temperature": 55.9}
{"sequence": "B13", "thermal melting temperature": 55}
{"sequence": "B14", "thermal melting temperature": 56.9}
{"sequence": "B15", "thermal melting temperature": 60}
{"sequence": "B16", "thermal melting temperature": 62.6}
{"sequence": "B17", "thermal melting temperature": 60.5}
{"sequence": "B18", "thermal melting temperature": 62.6}
{"sequence": "B19", "thermal melting temperature": 51.4}
{"sequence": "B20", "thermal melting temperature": 40.7}
{"sequence": "B21", "thermal melting temperature": 60.6}
{"sequence": "B22", "thermal melting temperature": 53.4}
{"sequence": "B23", "thermal melting temperature": 55.1}
{"sequence": "B24", "thermal melting temperature": 53.5}
{"sequence": "B25", "thermal melting temperature": 59.5}
{"sequence": "B26", "thermal melting temperature": 59.5}
{"sequence": "B27", "thermal melting temperature": 62.1}
{"sequence": "B28", "thermal melting temperature": 60.9}
{"sequence": "B29", "thermal melting temperature": 54.5}
{"sequence": "B30", "thermal melting temperature": 58.8}
{"sequence": "B31", "thermal melting temperature": 58.4}
{"sequence": "B32", "thermal melting temperature": 62.2}
{"sequence": "B33", "thermal melting temperature": 58.4}
{"sequence": "B34", "thermal melting temperature": 64.2}
{"sequence": "B35", "thermal melting temperature": 51.4}
{"sequence": "B36", "thermal melting temperature": 57.8}
{"sequence": "B37", "thermal melting temperature": 44.2}
{"sequence": "B38", "thermal melting temperature": 61.4}
{"sequence": "B39", "thermal melting temperature": 60.2}
{"sequence": "B40", "thermal melting temperature": 46.8}
{"sequence": "B41", "thermal melting temperature": 57.8}
{"sequence": "B42", "thermal melting temperature": 54.3}
{"sequence": "B43", "thermal melting temperature": 58.3}
{"sequence": "B44", "thermal melting temperature": 58.1}
{"sequence": "B45", "thermal melting temperature": 49.3}
{"sequence": "B46", "thermal melting temperature": 59.1}
{"sequence": "B47", "thermal melting temperature": 54.8}
{"sequence": "B48", "thermal melting temperature": 57.8}
{"sequence": "B49", "thermal melting temperature": 53.7}
{"sequence": "B50", "thermal melting temperature": 56.4}
{"sequence": "B51", "thermal melting temperature": 41.8}
{"sequence": "B52", "thermal melting temperature": 52.7}
{"sequence": "B53", "thermal melting temperature": 60.7}
{"sequence": "B54", "thermal melting temperature": 55.7}
{"sequence": "B55", "thermal melting temperature": 55.2}
{"sequence": "B56", "thermal melting temperature": 61}
